{"source": "PubChem BioAssay AID2013", "about": "(Sanford-Burnham Center for Chemical Genomics, 2009)", "note": "About 370 (0.13%) of roughly 290,000 compounds were called active.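 How the source made its calls: active means spots per cell inhibited over 60%, with over 100 cells counted and total cytoplasm intensity under 500,000; inconclusive means wells with under 100 cells, flagged as likely toxic; inactive means the rest.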 For the sample, actives were picked, then their nearest neighbours and some compounds at random. Entries with a potency or affinity are not part of this list.", "data": [{"molecular_target": "G-protein coupled receptor 55 (Homo sapiens) (UniProt Q9Y2T6)", "sequence (Q9Y2T6 whole entry, looked up)": "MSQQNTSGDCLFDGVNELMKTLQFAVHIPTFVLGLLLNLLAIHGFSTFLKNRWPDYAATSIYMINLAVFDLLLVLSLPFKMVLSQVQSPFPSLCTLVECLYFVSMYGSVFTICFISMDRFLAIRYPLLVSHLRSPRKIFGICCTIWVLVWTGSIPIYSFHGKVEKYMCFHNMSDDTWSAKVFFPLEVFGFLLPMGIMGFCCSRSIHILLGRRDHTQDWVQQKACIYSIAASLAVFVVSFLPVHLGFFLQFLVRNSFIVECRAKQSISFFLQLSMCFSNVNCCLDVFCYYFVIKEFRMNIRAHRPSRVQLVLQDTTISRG", "experiment": "inhibition of LPI-stimulated GPR55 beta-arrestin translocation – imaging, U2OS, beta-arrestin-GFP, LPI agonist, primary screen (AID 2013);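 further: U2OS cells stably carrying GPR55 and arrestin-GFP stimulated by 5 µM LPI near EC80; imaged beta-arrestin-GFP aggregate spots per cell after agonist stimulation; plate controls were LPI-stimulated DMSO wells for no effect and DMSO wells without LPI for full effect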", "conditions": "LPI antagonism, at 10 µM, hits give high values", "values": [{"smiles": "Cc1cc(O)c(C(C)C)cc1C1(c2cc(C(C)C)c(O)cc2C)OC(=O)c2ccccc21", "inhibition": "6.1% (inactive)"}, {"smiles": "COc1ccc(/C=C2\\SC(=O)N(CC(=O)NC3C=CS(=O)(=O)C3)C2=O)cc1", "note": "(configuration not stated)", "inhibition": "14.8% (inactive)"}, {"smiles": "CN(NC(=O)CN1C(=O)c2ccccc2C1=O)C1=NS(=O)(=O)c2ccccc21", "inhibition": "-1.6% (inactive)"}, {"smiles": "Cc1cccc(C2(c3cccc(C)c3)OC(=O)c3ccccc32)c1", "inhibition": "10.5% (inactive)"}, {"smiles": "O=C(Nc1nc(-c2ccc(F)c(F)c2)cs1)c1ccc(OCC2CCCO2)cc1", "note": "(configuration not stated)", "inhibition": "-5.3% (inactive)"}, {"smiles": "COc1c(F)c(F)c(C(=O)Nc2ccc(NC(=O)c3ccco3)cc2)c(F)c1F", "inhibition": "9.4% (inactive)"}, {"smiles": "Cc1cccc(C)c1NS(=O)(=O)c1cc2c3c(c1)CC(=O)N3CCC2", "inhibition": "6.8% (inactive)"}, {"smiles": "CCSc1n[nH]c2nc3c(c(=O)n12)C1(CCCC1)Cc1ccccc1-3", "inhibition": "10.3% (inactive)"}, {"smiles": "CCOc1cccc(OCCNC2CCCC2)c1", "inhibition": "-14.7% (inactive)"}, {"smiles": "O=S(=O)(c1ccccc1F)N1CCC(c2nc3ccccc3[nH]2)CC1", "inhibition": "-18.2% (inactive)"}, {"smiles": "O=C(N1CCCC1)C(F)(F)Oc1ccc(F)cc1", "inhibition": "10.6% (inactive)"}, {"smiles": "Cc1ccccc1NC(=S)N(CCCN1CCOCC1)Cc1cccs1", "inhibition": "54.6% (inactive)"}, {"smiles": "Fc1ccc(Nc2nc(NCc3ccco3)c3ccccc3n2)cc1", "inhibition": "60.1% (inactive)"}, {"smiles": "COCCN=C1N[C@@H](c2ccccc2)C(C(=O)OC)=C(C)N1Cc1ccccc1", "inhibition": "31.4% (inactive)"}, {"smiles": "O=C1CC(SC(=Nc2ccccc2)Nc2ccccc2)C(=O)N1c1ccc(Cl)cc1", "note": "(configuration not stated)", "inhibition": "6.2% (inactive)"}, {"smiles": "Cc1ccc(-c2nc(NCc3ccco3)c3ccccc3n2)cc1", "inhibition": "7.7% (inactive)"}, {"smiles": "COc1ccc(N2CCN(C(=O)NCc3ccc(C)cc3)CC2)cc1", "inhibition": "1% (inactive)"}, {"smiles": "COc1ccccc1NS(=O)(=O)c1cc(N)ccc1N1CCCCC1", "inhibition": "-8.3% (inactive)"}, {"smiles": "N#Cc1c(/N=C/c2ccccc2)oc(-c2ccccc2)c1-c1ccccc1", "inhibition": "-11.7% (inactive)"}, {"smiles": "O=C(/C=C/c1ccc(S(=O)(=O)N2CCOCC2)cc1)N1CCN(c2ccccc2)CC1", "inhibition": "-10.2% (inactive)"}, {"smiles": "Cc1nc(N2CCN(C(=O)c3cccs3)CC2)c2c3c(sc2n1)CCCC3", "inhibition": "36.3% (inactive)"}, {"smiles": "Cc1ccccc1Cn1c(=N)n(CC(=O)c2ccc([N+](=O)[O-])cc2)c2ccccc21", "inhibition": "11% (inactive)"}, {"smiles": "C=CCNC(=O)/C(C#N)=C/c1ccccc1[N+](=O)[O-]", "inhibition": "13.3% (inactive)"}, {"smiles": "CCCCCn1c(N)c(-c2nc3ccccc3o2)c2c([N+](=O)[O-])nn(CC)c(=O)c21", "inhibition": "13.1% (inactive)"}, {"smiles": "COc1ccc(C(=O)NC(=S)Nc2ccccc2N2CCOCC2)cc1Br", "inhibition": "0.4% (inactive)"}, {"smiles": "COc1cc(/C=C(\\C#N)C(N)=O)ccc1OS(=O)(=O)c1ccc(C)cc1", "inhibition": "28.6% (inactive)"}, {"smiles": "CC(=O)c1c(C)nc2ccccn12", "inhibition": "5.4% (inactive)"}, {"smiles": "COC(=O)C1=CN(C(C)C)C=C(C(=O)OC)C1c1cc(Br)c(OC)c(OC)c1", "inhibition": "0.5% (inactive)"}, {"smiles": "Cc1onc(-c2ccc(Cl)cc2Cl)c1C(=O)/C=C/N(C)C", "inhibition": "3.5% (inactive)"}, {"smiles": "CC(=O)c1ccc(NC(=O)COc2ccccc2C(=O)Nc2ccc(C)cn2)cc1", "inhibition": "10% (inactive)"}, {"smiles": "CCN1C(=O)C(O)(C2COC(C)(C)CC2=O)c2ccccc21", "note": "(configuration not stated)", "inhibition": "7.4% (inactive)"}, {"smiles": "Cc1cccc2c1c(N=NC(N)=S)c(O)n2C1OC(CO)C(O)C(O)C1O", "note": "(configuration not stated)", "inhibition": "-13.4% (inactive)"}, {"smiles": "Cc1cccn2c(=O)c(/C=C(\\C#N)S(=O)(=O)c3ccccc3)c(N3CCN(Cc4ccccc4)CC3)nc12", "inhibition": "22.8% (inactive)"}, {"smiles": "O=C(COC(=O)C1CC2C=CC1C2)Nc1cccc(S(=O)(=O)N2CCCCC2)c1", "note": "(configuration not stated)", "inhibition": "-15.5% (inactive)"}, {"smiles": "COc1ccccc1NC(=O)Nc1ccnn1C1CCCCC1", "inhibition": "0.2% (inactive)"}, {"smiles": "COc1ccc(CCNC(=O)C/C(C)=N/NC(=O)c2ccc([N+](=O)[O-])cc2Cl)cc1OC", "inhibition": "5.9% (inactive)"}, {"smiles": "Cc1cc2nc(-c3ccc[nH]c3=O)n(Cc3cccc(F)c3)c2cc1C", "inhibition": "8.3% (inactive)"}, {"smiles": "Cc1ccc(-c2nn(-c3ccccc3)c3[nH]c(=O)c(CNCc4ccccc4)cc23)cc1", "inhibition": "11.1% (inactive)"}, {"smiles": "CN(CC(=O)Nc1cccc(F)c1)CC(=O)Nc1ccccc1Oc1ccccc1", "inhibition": "2.5% (inactive)"}, {"smiles": "O=C(NCC(=O)N(c1ccccc1)C(C(=O)NCC1CCCO1)c1ccccc1)c1ccco1", "note": "(configuration not stated)", "inhibition": "-16.3% (inactive)"}, {"smiles": "Cc1ccc(-c2nc(-c3nccc4ccccc34)oc2-c2ccccc2)cc1", "inhibition": "25% (inactive)"}, {"smiles": "Cc1ccccc1NC(=O)CSc1nc2ccccc2o1", "inhibition": "-27.6% (inactive)"}, {"smiles": "O=C1/C(=C/c2ccc([N+](=O)[O-])cc2)CCc2ccccc21", "inhibition": "6.9% (inactive)"}, {"smiles": "CCOC(=O)c1c(NC(=O)c2ccnn2C)sc(C)c1C", "inhibition": "1.1% (inactive)"}, {"smiles": "Cc1cccn2c(=O)c3cc(C(=O)NCc4ccco4)c(=N)n(C(C)C)c3nc12", "inhibition": "45.5% (inactive)"}, {"smiles": "COc1ccc2c(c1)C(NC(C)=O)C(=O)N2CCc1ccccc1", "note": "(configuration not stated)", "inhibition": "6.6% (inactive)"}, {"smiles": "COc1ccc(C(=O)Nc2ccc(/C(C)=N/NC(=O)c3ccncc3)cc2)cc1", "inhibition": "10.6% (inactive)"}, {"smiles": "O=C(NCC(=O)N1CCC2(CC1)NCCc1[nH]cnc12)c1ccc2ccccc2c1", "inhibition": "15.2% (inactive)"}, {"smiles": "COC(=O)c1cc2n3ccccc3c(C)c(-c3ccccc3)c-2c1C(=O)OC", "inhibition": "6.5% (inactive)"}, {"smiles": "CCCN(CC1CC1)C(=O)COC(=O)c1ccc(CNS(=O)(=O)c2ccc(F)c(Cl)c2)cc1", "inhibition": "0.7% (inactive)"}, {"smiles": "CCOC(=O)CSc1nnc(Cn2nnc(-c3ccccc3)n2)n1CC", "inhibition": "16% (inactive)"}, {"smiles": "Cc1c(CCOC(=O)CC23CC4CC(CC(C4)C2)C3)sc[n+]1CC(=O)c1ccc(Br)cc1", "inhibition": "58.4% (inactive)"}, {"smiles": "CCCCC(C(=O)NC1CCCC1)N(C(=O)c1snc(C(N)=O)c1N)c1ccc(OCC)cc1", "note": "(configuration not stated)", "inhibition": "4.9% (inactive)"}, {"smiles": "COc1ccccc1CNC(=O)CSc1nc2ccccc2c(=O)n1CCCN1CCOCC1", "inhibition": "1.4% (inactive)"}, {"smiles": "CC1CN(C(=O)COC(=O)c2ccc(O)cc2)CC(C)O1", "note": "(configuration not stated)", "inhibition": "6.6% (inactive)"}, {"smiles": "COc1ccc(NC(C)=O)cc1NC(=O)CN1CCN(C2c3ccccc3-c3ccccc32)CC1", "inhibition": "100% (active)"}, {"smiles": "CCOc1ccc(N(CC(=O)Nc2ccc(C)c(F)c2)C2=NC3CS(=O)(=O)CC3S2)cc1", "note": "(configuration not stated)", "inhibition": "2.9% (inactive)"}, {"smiles": "Nc1ccc(C2(c3ccc(N)cc3)OC(=O)c3ccccc32)cc1", "inhibition": "4% (inactive)"}, {"smiles": "N=c1c2c(ncn1CCN1CCOCC1)Oc1cc(O)ccc1C2c1ccccc1", "note": "(configuration not stated)", "inhibition": "16.4% (inactive)"}, {"smiles": "Cc1ccc(OCC(O)Cn2c(=N)n(Cc3ccccc3)c3ccccc32)cc1", "note": "(configuration not stated)", "inhibition": "13.1% (inactive)"}, {"smiles": "Cc1ccc(S(=O)(=O)N2CCCCC2)cc1NC(=O)COC(=O)C1CC2C=CC1C2", "note": "(configuration not stated)", "inhibition": "-2.7% (inactive)"}, {"smiles": "CCCCOc1ccccc1NC(=O)c1ccc(=O)[nH]c1", "inhibition": "2.2% (inactive)"}]}]}
